Experimental data: PubChem BioAssay (EPA / NIEHS)
Active and inactive are the calls of the source. Rule for the calls: active = hit-call score of the fitted dose curve at least 0.9, where 1 is the maximum; inconclusive = response in the unintended direction; inactive = score below 0.9.

experiment: LTEA_HepaRG_LDH_cytotoxicity: Cytotoxicity Assessment in the Life Technologies and Expression Analysis (LTEA) Assay (AID 2283563)
Method: LTEA_HepaRG is a cell based, multiplexed-readout assay that uses HepaRG, a human liver cell line, with measurements taken at 48 hours after chemical dosing on a 96-well plate.LTEA_HepaRG_LDH_cytotoxicity is one of 102 assay component(s) measured in the LTEA HepaRG cell culture assay. It is a marker of cell viability / cytotoxicity.Data from the assay component LTEA_HepaRG_LDH_cytotoxicity was analyzed into 1 endpoint. This assay endpoint, LTEA_HepaRG_LDH_cytotoxicity, was analyzed in the positive fitting direction relative to DMSO as the negative control and baseline of activity. Using a type of inducible reporter, measures of mRNA induction for loss-of-signal activity can be used to understand cell death. To generalize the intended target to other relatable targets, this assay endpoint is annotated to the cell cycle intended target family, where the subfamily is proliferation.
A total of 1060 chemcials from the ToxCast library were tested in eight-point concentration-response experiments. Cell culture and cytotoxicity assays were conducted at Thermo Fisher Scientific's Custom Services facility (Madison, WI). A single lot of human HepaRG cells (Thermo Fisher Scientific, Frederick, MD) was used for the cell culture experiments. 96-well format collagen type I coated plates of human HepaRG cells were prepared using established methods. Briefly, cryopreserved HepaRG cells were thawed, plated at a density of approximately 100,000 cells/well in HepaRG Thaw, Plate, and General Purpose media (HPRG770, Thermo Fisher Scientific), and incubated for 48 hours. 0.5% DMSO was selected as vehicle control to balance the requisite need of DMSO in HepaRG cultures to maintain differentiation (for example, baseline metabolism, proportions of hepatocytes vs. cholangiocytes), while enabling further hepatic receptor pathway activation (for example, PXR and CAR) in response to chemical exposure. 48 hours after plating, the culture medium was replaced with HepaRG Serum-Free Incudtion Media. Cells were exposed to each test chemical in duplicate and maintained in CO2 incubators for another 48 hours. Chemical plates were thawed to room temperature and 200x concentrations of treatment groups were prepared. 8-point conentration-reponse curves were made with the highest exposure at 100 uM, followed by half-log dilutions, all in 0.5% DMSO. Each test plate contained variouse controls, induction positive controls (1mM phenobarbital), cytotoxicity positive controls ([…] aflatoxin B1), vehicle controls (0.5% DMSO), and total lysis controls (0.5% DMSO). Cell morphology images were taken using an Essen IncuCyte FLR automated microscope, with six 96-well plates imaged in about 24 minutes. Images were captured and exported and JPEG files. Spent culture media was transfered to black-well plates for the LDH assay, and remaining media was sorted at -80 C for later use. Cells were treated with RLT buffer and frozen until shipped for gene expression analysis. Total RNA was isolated from the cell suspension in 75 uL of Buffer RLT (Qiagen, Germantown, MD 20874) by Quintiles/Expression Analysis (Durham, NC) using a custom isolation procedure. Total RNA from each plate well was transferred to a preamplification plate. Fluidigm's 96.96 Dynamic ArrayTM (Fluidigm, Amsterdam, the Netherlands) technology was used for gene expression analyses by quantitative reverse transcription polymerase chain reaction (qRT-PCR, performed by Quintiles/Expression Analysis, Durham, NC)89. Standard TaqManTM Assays (Applied Biosystems/ThermoFisher Scientific, Foster City, CA) were used to assess the expression of 93 genes selected based on their selectivity and sensitivity to important hepatic receptors known to be modulated by environmental chemicals; importance in human hepatocyte functionality; and hepatotoxicity. […]

SMILES | outcome | AC50
CCCCCCCCCCCCCCOS(=O)(=O)O | inactive | –
Cn1cnc2c1c(=O)[nH]c(=O)n2C | inactive | –
CC(=O)S[C@H](C(=O)N[C@H]1Cc2ccccc2[C@H]2CCC[C@@H](C(=O)O)N2C1=O)C(C)C | inactive | –
CCCCc1nc2cccnc2n1Cc1ccc(-c2ccccc2-c2nnn[nH]2)cc1 | inactive | –
CN(C)CCCN1c2ccccc2Sc2ccc(Cl)cc21 | – | 38.4 µM (active)
CC(N)=O | inactive | –
CC(C)OC(=O)C(C)(C)Oc1ccc(C(=O)c2ccc(Cl)cc2)cc1 | inactive | –
CC(C)c1cccc(C(C)C)c1 | inactive | –
CCCC(=O)O | inactive | –
O=C1c2c(O)cccc2Cc2cccc(O)c21 | inactive | –
NC=O | inactive | –
CC1(C)C(=O)NC(=O)N1CO | inactive | –
C#CC(O)C(CC)CCCC (stereo not given) | inactive | –
O=C(Oc1ccccc1)c1cccc(C(=O)Oc2ccccc2)c1 | inactive | –
CCc1nc(N)nc(N)c1-c1ccc(Cl)cc1 | – | 66.1 µM (active)
O=C(O)CC(O)(CC(=O)O)C(=O)O | inactive | –
Cc1cc(Cc2ccc(N)c(C)c2)ccc1N | inactive | –
COC(=O)CCCC(=O)OC | inactive | –
COC(=O)CCC(=O)OC | inactive | –
O=C1NC(=O)C(c2ccccc2)(c2ccccc2)N1 | inactive | –

SMILES | outcome | AC50
C=CCCCCCCCCCCCC | inactive | –
CCCC[C@H]1CN(CC2CCOCC2)C(=O)OC12CCN(C1(C)CCN(C(=O)c3c(C)ncnc3C)CC1)CC2 | inactive | –
O=C(O)c1[nH]n(-c2ccc(S(=O)(=O)O)cc2)c(=O)c1N=Nc1ccc(S(=O)(=O)O)cc1 | inactive | –
OCC(O)CO | inactive | –
CC(C)c1cccc(C(C)C)c1NC(=O)NS(=O)(=O)c1cc(C(C)(C)O)co1 | inactive | –
C=CCc1ccc(OC)c(OC)c1 | inactive | –
Oc1ccccc1O | inactive | –
O=C1OC(c2ccc(O)cc2)(c2ccc(O)cc2)c2ccccc21 | inactive | –
CCCCC(CC)COP(=O)(OCC(CC)CCCC)OCC(CC)CCCC (stereo not given) | inactive | –
Oc1ccc(O)cc1 | inactive | –
CS(=O)(=O)c1ccc([C@@H](C[C@H]2CCC(=O)C2)C(=O)Nc2cnccn2)cc1Cl | inactive | –
CC(C)(C)c1ccccc1 | inactive | –
CC(C)(O)c1ccc(CNC(=O)c2cccnc2Oc2ccc(F)cc2)cc1 | inactive | –
O=NO | inactive | –
CCCCCCCCCC[N+](C)(C)[O-] | inactive | –
C/C=C/c1ccc(OC)cc1 | inactive | –
Cc1ccc(-c2cc(C(F)(F)F)nn2-c2ccc(S(N)(=O)=O)cc2)cc1 | – | 74.4 µM (active)
CC(=O)CC(c1ccccc1)c1c(O)c2ccccc2oc1=O (stereo not given) | inactive | –
CC(=O)OC1CC(C)OC(C)O1 (stereo not given) | inactive | –
OCC(CO)n1cnc(-c2ccc(F)cc2)c1-c1ccnc(Oc2ccccc2)n1 | inactive | –
